The entries come from a sample that favours hits as a whole.
Shiga toxin inh – blocks Shiga toxin action in Vero cells. Vero cells, Shiga toxin protein synthesis inhibition reporter. inhibition, % at 38.7 µM. 290,000 compounds, 9.2% hits; in the data active = inhibition mostly above about 28%, no sharp cut-off; inactive = mostly below about 43%
Sm TGR inh – blocks Schistosoma mansoni thioredoxin glutathione reductase. Q962Y6. purified TGR, DTNB reduction, TNB absorbance 405 nm. Potency, µM (top dose mostly 114 µM), actives largely listed as inhibitors. 360,000 compounds, 3% hits. AID 485364; also: nearly all actives have a fitted effect of over 60% in size
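First, TGR (20 nM dispensed) and NADPH were mixed with compound. Second, a 15 min room-temperature incubation followed. Third, further NADPH and then DTNB were added to start the reaction. Finally, TNB absorbance was monitored kinetically.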
LmPK inhibitor – LmPK (Leishmania mexicana) enzyme inhibition; AID 1721; Q27686; purified LmPK, Kinase-Glo ATP luminescence, 1 h; Potency, µM (series often up to 57.5 µM), hits mostly inhibitors; 290,000 compounds, 0.37% hits
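Purified LmPK (0.1 nM) with 0.5 mM PEP and 0.1 mM ADP in imidazole buffer pH 7.2 with MgCl2/KCl, 1 h at room temperature. ATP formed was read by luciferase luminescence and normalized to no-enzyme and uninhibited controls.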
CHX counter – counter-screen for Shiga toxin inhibitors: cycloheximide protein synthesis inhibition. cell reporter, cycloheximide protein synthesis inhibition counterscreen. max response, %. 300,000 compounds, 12% hits. AID 2314; in the data active = max response mostly above about 13%, no sharp cut-off; inactive = mostly below about 14%; also: read at 38.3 µM for the half of the compounds with a filed dose
TbPYK inhibitor – T. brucei pyruvate kinase inhibition. 410,000 compounds, 0.12% hits. TbPYK enzyme, Kinase-Glo Plus ATP luminescence, 45 min. Q57TT1. Potency, µM (highest dose often 76.8 µM), hits mostly inhibitors; also: nearly all actives have a fitted effect of over 50% in size
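Assay buffer: 50 mM TEA pH 7.2, 100 mM KCl, 10 mM MgCl2, 0.05% BSA, 0.01% Tween-20. Pyruvate kinase from T. brucei plus substrate met compound, then ADP (130 uM final). Luminescence was read post 45 min RT.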
FBPA Giardia inh – inhibitors of Giardia lamblia fructose-1,6-bisphosphate aldolase; A8B2U2; purified Giardia FBPA; Potency, µM (doses to about 59.6 µM), hits mostly inhibitors; 290,000 compounds, 0.71% hits; AID 2451; also: nearly all actives have a fitted effect of over 55% in size
Target sequence (A8B2U2 whole entry, looked up): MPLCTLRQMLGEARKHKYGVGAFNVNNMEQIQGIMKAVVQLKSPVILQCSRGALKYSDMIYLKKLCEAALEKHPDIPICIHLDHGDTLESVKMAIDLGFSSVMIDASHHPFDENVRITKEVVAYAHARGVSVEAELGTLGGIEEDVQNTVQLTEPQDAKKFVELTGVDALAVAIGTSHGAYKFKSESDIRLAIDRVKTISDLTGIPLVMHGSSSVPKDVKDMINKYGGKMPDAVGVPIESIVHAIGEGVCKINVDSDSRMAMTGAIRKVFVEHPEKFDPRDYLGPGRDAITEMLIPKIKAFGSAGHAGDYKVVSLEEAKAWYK
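40 nM FBPA preincubated 10 min at RT with compound (up to 57.5 uM final), then substrate plus GAPDH/TPI/NAD/arsenate coupling and diaphorase/resazurin added. Fluorescence read after 20 min at RT, 525/598 nm.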
Numbers stand for hits; 0 = inactive; ? = inconclusive; - = no result shown; + = active, no number; [ ] = another dose, or the depositor's remark. Unless noted, calls follow the shape of the dose curve; as a rule, active = well fitted curve in the direction sought with a large enough effect; inconclusive = small, poorly fitted or top-dose-only effect, or another doubt; inactive = no such curve, though single readings can be large; an effect the other way counts as inactive or inconclusive.

SMILES	Shiga toxin inh	Sm TGR inh	LmPK inhibitor	CHX counter	TbPYK inhibitor	FBPA Giardia inh
Fc1cc(Cl)c(OCc2noc(-c3ccsc3)n2)c(Cl)c1	35.0	0	0	21.2	0	0
Cc1cc(SC#N)cc(C)c1NC(=O)CCl	0	14µM	0	0	0	0
Nn1c(Cc2ccc(F)cc2)n[nH]c1=S	0	0	0	0	0	?
O=C(/C=C/c1cccc(Cl)c1)NCc1ccncc1	0	0	0	0	0	0
O=C1CSC(=O)N1CC(O)COc1ccc(Cl)cc1 (stereo not drawn)	86.1	0	0	38.7	0	0
O=C(COC(=O)CCOc1ccccc1)NCc1ccco1	0	35µM	0	0	0	0
COc1cccc(C(=O)N(Cc2ccco2)c2ccccn2)c1	-	0	-	-	0	-
CC1(C)CC(=O)C(=CN2CCOCC2)C(=O)C1	0	7.1µM	0	0	0	0
O=C(CCCOc1ccccc1)Nc1ccc(Br)cc1	-	-	-	-	0	-
CC(C)(C)n1ncc2c(=O)n(CC(=O)N3CCc4ccccc43)cnc21	69	0	0	12	0	0
O=C(Nc1ccc2c(c1)CCC2)C1CCCN(c2ncccn2)C1 (stereo not drawn)	43.3	0	0	37.8	0	0[12.9 µM]
O=C(CSc1nnc(-c2ccc(O)cc2)o1)N1CCOCC1	0	0	0	53	0	0
CCc1ccc(S(=O)(=O)c2nnn3c2nc(Nc2cccc(C)c2C)c2sccc23)cc1	-	0	-	-	0	-
O=C(c1cc(-c2ccc(Cl)s2)nc2ccccc12)N1CCCC1	-	-	-	-	0	-
O=S(=O)(c1ccccc1C(F)(F)F)N1CCN(CC(O)COc2ccccc2F)CC1 (stereo not drawn)	0	0	0	0	0	?
CCSc1ccc(-c2cccc([N+](=O)[O-])c2)nn1	+	0	0[11.5 µM]	52.7	0	0
O=C(O)CC1Sc2ccccc2NC1=O (stereo not drawn)	0	0	0	0	0	0
CC(C)Oc1ccc(C2c3c(oc4ccccc4c3=O)C(=O)N2CCCN2CCOCC2)cc1 (stereo not drawn)	54	40µM	0	17	0	0
COc1ccc(C(=O)Nc2ccc3oc(-c4ccc5ccccc5c4)nc3c2)cc1Br	-	0	-	-	0	-
COc1ccccc1C(=O)NC(=S)Nc1ccc(NC(=O)c2cccs2)cc1	0	0	0	0	0	0
Cn1nccc1NC(=O)Nc1cccc(Cl)c1Cl	0	0	0	0	0	0
Cc1ccc(C(=O)Nc2ccc3c(c2)C(=O)NC3=O)cc1	0	0	0	13.9	0	0
CCc1ccc(S(=O)(=O)/N=C2\C=C(NS(=O)(=O)c3ccccc3)C(=O)c3ccccc32)cc1	44	?	0	30	0	?
COc1ccc(S(=O)(=O)N/N=C\c2ccc3c(c2)OCO3)c(OC)c1	0	0	0	0	0	0
COc1ccc(OCc2cccc(C(=O)Nc3ccc(CN4CCCCC4)cc3)c2)cc1	+	0	0	126.7	0	0
SMILES	Shiga toxin inh	Sm TGR inh	LmPK inhibitor	CHX counter	TbPYK inhibitor	FBPA Giardia inh
Cc1nn2c3c(cnc2c1-c1ccccc1)C(=O)CC(c1ccccc1)C3 (stereo not drawn)	0	0	0	0	0	0
CC(C)(O)C#Cc1ccc(CN2CCC(n3nccc3NC(=O)C3CC3)CC2)cc1	0	0	0	0	0	-
O=C1C2ON(c3ccccc3)C(c3ccncc3)C2C(=O)N1c1ccc(N2CCOCC2)cc1 (stereo not drawn)	0	0	0	0	0	0
COC(=O)[C@@H]1Cc2c([nH]c3ccccc23)C(C)(C)N1C(=O)CCl	0	32µM	0	0	0	0
CC(C)NS(=O)(=O)c1ccc(OCC(=O)Nc2ccc(F)cc2F)cc1	0	0	0	0	0	0
N#Cc1cccc(CS(=O)(=O)c2nnnn2C2CCCCC2)c1	-	-	-	-	-	0
Cc1c(-c2nsc(NC(=O)c3cccs3)n2)nnn1-c1ccc(Br)cc1	-	0	-	-	0	-
Cc1ccc(N2C(=O)C(Cl)=C(NCCO)C2=O)c(C)c1	0	8.9µM	0	0	0	0
O=C1CSC(=S)N1c1cccc(O)c1	0	0	0	0	0	0
COc1ccccc1CCNC(=O)c1ccc(NC(=O)N2CC(C)Sc3ccccc32)cc1 (stereo not drawn)	-	0	-	-	0	-
CCCC1CCC(=NNC(=O)OC(C)(C)C)CC1 (stereo not drawn)	0	0	0	31	0	0
c1ccc(SCCOCCN2CCOCC2)cc1	0	0	0	14.8	0	?
CC(C)OC(=O)c1ccc(Cn2nnc3ccccc3c2=O)cc1	89	0	0	27	0	0
CSc1cccc(NC(=O)c2cnn3ccccc23)c1	76	0	0	45	0	0
Cc1cccc(-n2ncc3c(NCc4ccccn4)ncnc32)c1	70	0	0	29	0	0
Cc1c(NC(=O)c2cccs2)cccc1[N+](=O)[O-]	0	0	0	0	0	0
COc1ccc(-c2cc(C3CCNCC3)[nH]n2)cc1	0	45µM	0	0	0	0
O=C(Nc1ccc(Br)cc1)c1ccc(CSC2=NCCS2)cc1	80	0	0	61	0	0
Cc1c(C(=O)N(C)C)sc2c1c(=O)n(-c1ccc(Cl)c(Cl)c1)c(=O)n2CC(=O)Nc1ccc(Br)cc1F	0	0	-	0	-	-
Clc1ccc(COn2nnc3ccccc32)c(Cl)c1	109	0	0	44	0	0
Cc1ccc(NC(=O)c2cc(C)no2)cc1	80	0	0	59	0	0
O=C(NC(=S)Nc1ccc(N2CCOCC2)cc1)c1ccco1	43	40µM	0	32	0	?
N#C/C(=C\c1ccc(N2CCOCC2)o1)c1nc2ccccc2[nH]1	121	?	0	49	0	?
Cc1c(NS(=O)(=O)c2ccc(Br)cc2)c(=O)n(-c2ccccc2)n1C	0	0	0	17	0	0
CCCCOC(=O)c1c(C)oc2c1cc(NS(=O)(=O)c1cc(OC)ccc1OC)c1ccccc12	-	0	-	-	0	-
SMILES	Shiga toxin inh	Sm TGR inh	LmPK inhibitor	CHX counter	TbPYK inhibitor	FBPA Giardia inh
CC(=O)c1cccc(NC(=O)NC2CCCCC2)c1	0	0[11.4 µM]	0	0	0	0
CC[C@@H]([C@H](C)O)n1ncn(-c2ccc(N3CCN(c4ccc(OCC5CO[C@@](Cn6cncn6)(c6ccc(F)cc6F)C5)cc4)CC3)cc2)c1=O (stereo partly drawn)	-	-	-	-	0	-
O=C(O)CCCC(=O)Nc1ccc(N=Nc2ccccc2)cc1	0	0	0	0	0	0
CC(C)Oc1ccc(Nc2ncnc3ccccc23)cc1	0	-	0	45.1	0	?
CCc1ccc(/C=C/C(=O)c2cc(Br)ccc(=O)c2O)cc1	0	0	0	0	0	?
c1ccc(-c2cccc(-c3ccccc3)n2)cc1	54.3	0	0	48.4	0	0
Cc1c(C(=O)N(C)C(C)c2ccccn2)oc2c(F)cccc12 (stereo not drawn)	75	0	0	51	0	-
CN1CCN(c2nc(-c3ccccc3C(F)(F)F)nc3ccccc23)CC1	-	-	-	-	-	0
Cc1ccc(C(=O)N(C)CCOc2ccccc2)cc1S(=O)(=O)N1CCCCC1	-	0	-	-	0	-
Cc1ccc(O)c(-c2cc(-c3ccccc3C)[nH]n2)c1	32.5	0	0	0	0	0

Screening results: PubChem, National Center for Advancing Translational Sciences (NCATS)
